From PubChem BioAssay (EPA / NIEHS)
More than one record can exist for a structure, and the calls need not agree. Activity calls are given as the source filed them. The calls were made as follows: active = hit-call score of the fitted dose curve at least 0.9, where 1 is the maximum; inactive = score below 0.9.

experiment: ATG_TAL_CIS: Attagene CIS-FACTORIAL HepG2 Assay for human TAL Basal Promoter (AID 2282966); details: HepG2 Attagene cis-factorial TAL promoter reporter; actives raise or lower the signal
Experimental: ATG_CIS is a cell-based, multiplexed-readout assay that uses HepG2, a human liver cell line, with measurements taken at 24 hours after chemical dosing in a 24-well plate.ATG_TAL_CIS is one of 52 assay component(s) measured or calculated from the ATG_CIS assay. It is designed to make measurements of mRNA induction, a form of inducible reporter, as detected with fluorescence intensity signals by Reverse transcription polymerase chain reaction (RT-PCR) and Capillary electrophoresis technology.Data from the assay component ATG_TAL_CIS was analyzed into 1 assay endpoint. This assay endpoint, ATG_TAL_CIS, was analyzed with bidirectional fitting relative to DMSO as the negative control and baseline of activity. Using a type of inducible reporter, measures of mRNA for gain or loss-of-signal activity can be used to understand the background control at the transcription factor-level as they relate to the gene . Furthermore, this assay endpoint can be referred to as a secondary readout, because this assay has produced multiple assay endpoints where this one serves a background control function. To generalize the intended target to other relatable targets, this assay endpoint is annotated to the background measurement intended target family, where the subfamily is internal marker.
Human liver HepG2 cells are transiently transfected with multiple reporter transcription units (MRTUs) in 6-well plates using FuGene 6 reagent (Roche; 3 ml FuGene/1 mg DNA). The MRTU constructs are regulated by a cis-regulating element (promoter). […] A major difference between the CIS and TRANS system is that in CIS activities of endogenous TFs are measured, whereas the TRANS assay evaluates changes in activities of exogenous, chimeric NR-Gal4 proteins. […] At the end of 24 hour incubation, total RNA was isolated using TriZol reagent (Invitrogen). The isolated RNA is then reverse-transcribed using oligo(dT) primer and Mo-MLV reverse transcriptase (Invitrogen) with DNAse I (Ambion) treatment for 30 min. The one-tenth of the produced cDNA was amplified by PCR using Taq DNA polymerase (Invitrogen) and two reporter sequence-specific primers. The PCR products were fluorescently labeled by primer extension with 6-arboxyfluorescein (6-FAM) 5'-labeled reporter sequence-specific primer (2 min at 95 C, 20 s at 68 C and 10 min at 72 C) and these products were digested with 5U of HpaI (New England Biolabs) for 2h at 37 C. The fragments were purified using Qiaquick PCR columns (Qiagen), analyzed on an ABI 3130xL genetic analyzer (Applied Biosystems) with peak positions identified by using a set of X-rhodamine (ROX)-labeled MapMarker1000 molecular weight standards (BioVentures). The raw capillary electrophoresis data was processed using Attagraph software (Attagene).

| Compound | outcome | AC50 |
| --- | --- | --- |
| NC(=NCCCCCCN=C(N)/N=C(\N)Nc1ccc(Cl)cc1)/N=C(\N)Nc1ccc(Cl)cc1 | inactive | 119 µM (active) |
| NCc1cccc(CN)c1 | inactive |  |
| O=S(=O)(O)c1ccccc1 | inactive |  |
| CNNCc1ccc(C(=O)NC(C)C)cc1 | inactive |  |
| CC(C)C=O | inactive |  |
| Cc1cc(C(=C2C=CC(=Nc3ccc(S(=O)(=O)O)cc3)C=C2)c2ccc(Nc3ccc(S(=O)(=O)O)cc3)cc2)cc(S(=O)(=O)O)c1N | inactive |  |
| CC(C)[C@@H]1CC[C@@H](C)C[C@H]1O | inactive |  |
| CCCCc1ccc2ccccc2c1S(=O)(=O)O | inactive |  |
| O=C(O)c1cccc(C(=O)O)n1 | inactive |  |
| CCC(C)c1nccnc1OC (stereo not given) | inactive |  |
| O=C(c1ccccc1)c1ccccc1 | inactive |  |
| COCN(COC)c1nc(N(COC)COC)nc(N(COC)COC)n1 | inactive |  |
| CC1COCc2cc3c(cc21)C(C)(C)C(C)C3(C)C (stereo not given) |  | 144 µM (active) |
| O=C(F)C(F)(F)C(F)(F)C(F)(F)C(F)F | inactive |  |
| O=C1OC(=O)C(F)(F)C1(F)F | inactive |  |
| CCCCCCCCCCCCOC(=O)c1cc(O)c(O)c(O)c1 | inactive |  |
| CCCCCCC(C)(C)C(=O)O | inactive |  |
| CCCCCc1ccc(O)cc1 | inactive |  |
| O=C(NO)c1ccccc1 |  | 75.5 µM (active) [middle of 4 runs] |

| Compound | outcome | AC50 |
| --- | --- | --- |
| Cc1ccccc1OCC(=O)O | inactive |  |
| FC1(F)C=CC(F)(F)C1(F)F | inactive |  |
| COC(=O)C(F)(F)C(F)(F)C(F)(F)F | inactive |  |
| FCOC(C(F)(F)F)C(F)(F)F | inactive |  |
| OCC1CCC(CO)CC1 (stereo not given) | inactive |  |
| O=CC(F)(F)C(F)(F)C(F)(F)C(F)F | inactive |  |
| O=C(C=C(O)C(F)(F)F)C(F)(F)F | inactive |  |
| Cc1ccc(C(=O)c2ccccc2)cc1 | inactive |  |
| Clc1ccc2c(Cl)ccnc2c1 | inactive |  |
| CCc1ccccc1O | inactive |  |
| CC1=CC(=O)c2ccccc2C1=O | inactive |  |
| C=C(c1ccc(C(=O)O)cc1)c1cc2c(cc1C)C(C)(C)CCC2(C)C | inactive | 30.4 µM (active) |
| Oc1c(Cl)cc(Cl)cc1Sc1cc(Cl)cc(Cl)c1O | inactive |  |
| O=C1c2ccc(O)c(O)c2C(=O)c2c(O)ccc(O)c21 | inactive |  |
| OCCN1CN(CCO)CN(CCO)C1 | inactive |  |
| FC(F)(F)C1(F)C(F)(F)C(F)(F)C(F)(F)C(F)(C(F)(F)F)C1(F)F (stereo not given) | inactive |  |
| Oc1ccc(Cc2ccccc2O)cc1 | inactive |  |
| O=C(O)CCC(F)(F)C(F)(F)C(F)(F)C(F)(F)C(F)(F)C(F)(F)F | inactive |  |
| CCCCC(CC)C(=O)OCCOCCOCCOCCOC(=O)C(CC)CCCC (stereo not given) | inactive |  |
